T1: RBFOX1 RRM RbFoxmut (Fox-RRM*) (Homo sapiens, UniProt Q9NWB1 109-208, R118D;E147R;N151S;E152T)
T1 sequence: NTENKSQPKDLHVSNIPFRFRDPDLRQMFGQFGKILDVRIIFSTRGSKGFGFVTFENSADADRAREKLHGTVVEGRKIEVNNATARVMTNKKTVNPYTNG

B1: GCCACUG (DNA:RNA)
RNA: GGGAGACCGGAAUUCAGAUUGUCCGCCACUGUUAAAUCCCGUCGUAGCCACCA
DNA 1: CAATCTGAATTCCGGTCTCCC
DNA 2: TGGTGGCTACGACGGGATT
B2: AAGCCCU (DNA:RNA)
RNA: B1 RNA with G25A, C26A, C27G, A28C, U30C, G31U
DNA 1: CAATCTGAATTCCGGTCTCCC
DNA 2: TGGTGGCTACGACGGGATT
B3: CGAACAU (DNA:RNA)
RNA: B1 RNA with G25C, C26G, C27A, U30A, G31U
DNA 1: CAATCTGAATTCCGGTCTCCC
DNA 2: TGGTGGCTACGACGGGATT
B4: GCCGAGU (DNA:RNA)
RNA: B1 RNA with A28G, C29A, U30G, G31U
DNA 1: CAATCTGAATTCCGGTCTCCC
DNA 2: TGGTGGCTACGACGGGATT
B5: CUUGAUA (DNA:RNA)
RNA: B1 RNA with G25C, C26U, C27U, A28G, C29A, G31A
DNA 1: CAATCTGAATTCCGGTCTCCC
DNA 2: TGGTGGCTACGACGGGATT
B6: AGCGCUC (DNA:RNA)
RNA: B1 RNA with G25A, C26G, A28G, G31C
DNA 1: CAATCTGAATTCCGGTCTCCC
DNA 2: TGGTGGCTACGACGGGATT
B7: ACCCAAG (DNA:RNA)
RNA: B1 RNA with G25A, A28C, C29A, U30A
DNA 1: CAATCTGAATTCCGGTCTCCC
DNA 2: TGGTGGCTACGACGGGATT
B8: GUGUGAA (DNA:RNA)
RNA: B1 RNA with C26U, C27G, A28U, C29G, U30A, G31A
DNA 1: CAATCTGAATTCCGGTCTCCC
DNA 2: TGGTGGCTACGACGGGATT
B9: GUGAAUU (DNA:RNA)
RNA: B1 RNA with C26U, C27G, C29A, G31U
DNA 1: CAATCTGAATTCCGGTCTCCC
DNA 2: TGGTGGCTACGACGGGATT
B10: GUGAAUG (DNA:RNA)
RNA: B1 RNA with C26U, C27G, C29A
DNA 1: CAATCTGAATTCCGGTCTCCC
DNA 2: TGGTGGCTACGACGGGATT
B11: AAAUCUU (DNA:RNA)
RNA: B1 RNA with G25A, C26A, C27A, A28U, G31U
DNA 1: CAATCTGAATTCCGGTCTCCC
DNA 2: TGGTGGCTACGACGGGATT
B12: UGAGAAU (DNA:RNA)
RNA: GGGAGACCGGAAUUCAGAUUGUCCUGAGAAUUUAAAUCCCGUCGUAGCCACCA
DNA 1: CAATCTGAATTCCGGTCTCCC
DNA 2: TGGTGGCTACGACGGGATT
B13: GCUUAUG (DNA:RNA)
RNA: B1 RNA with C27U, A28U, C29A
DNA 1: CAATCTGAATTCCGGTCTCCC
DNA 2: TGGTGGCTACGACGGGATT
B14: CCUACGU (DNA:RNA)
RNA: B1 RNA with G25C, C27U, U30G, G31U
DNA 1: CAATCTGAATTCCGGTCTCCC
DNA 2: TGGTGGCTACGACGGGATT
B15: CACCCGC (DNA:RNA)
RNA: B1 RNA with G25C, C26A, A28C, U30G, G31C
DNA 1: CAATCTGAATTCCGGTCTCCC
DNA 2: TGGTGGCTACGACGGGATT
B16: UACUGGU (DNA:RNA)
RNA: B12 RNA with G26A, A27C, G28U, A29G, A30G
DNA 1: CAATCTGAATTCCGGTCTCCC
DNA 2: TGGTGGCTACGACGGGATT
B17: GGAUCCG (DNA:RNA)
RNA: B1 RNA with C26G, C27A, A28U, U30C
DNA 1: CAATCTGAATTCCGGTCTCCC
DNA 2: TGGTGGCTACGACGGGATT
B18: CGGACUG (DNA:RNA)
RNA: B1 RNA with G25C, C26G, C27G
DNA 1: CAATCTGAATTCCGGTCTCCC
DNA 2: TGGTGGCTACGACGGGATT
B19: CGGAGUG (DNA:RNA)
RNA: B1 RNA with G25C, C26G, C27G, C29G
DNA 1: CAATCTGAATTCCGGTCTCCC
DNA 2: TGGTGGCTACGACGGGATT
B20: UGGAGAC (DNA:RNA)
RNA: B12 RNA with A27G, G28A, A29G, U31C
DNA 1: CAATCTGAATTCCGGTCTCCC
DNA 2: TGGTGGCTACGACGGGATT
B21: UGGAGAG (DNA:RNA)
RNA: B12 RNA with A27G, G28A, A29G, U31G
DNA 1: CAATCTGAATTCCGGTCTCCC
DNA 2: TGGTGGCTACGACGGGATT
B22: UGGAUGG (DNA:RNA)
RNA: B1 RNA with G25U, C26G, C27G, C29U, U30G
DNA 1: CAATCTGAATTCCGGTCTCCC
DNA 2: TGGTGGCTACGACGGGATT
B23: UGGACUG (DNA:RNA)
RNA: B1 RNA with G25U, C26G, C27G
DNA 1: CAATCTGAATTCCGGTCTCCC
DNA 2: TGGTGGCTACGACGGGATT
B24: UGGAGUG (DNA:RNA)
RNA: B1 RNA with G25U, C26G, C27G, C29G
DNA 1: CAATCTGAATTCCGGTCTCCC
DNA 2: TGGTGGCTACGACGGGATT
B25: UGGAUCC (DNA:RNA)
RNA: B12 RNA with A27G, G28A, A29U, A30C, U31C
DNA 1: CAATCTGAATTCCGGTCTCCC
DNA 2: TGGTGGCTACGACGGGATT
B26: UGGAUGC (DNA:RNA)
RNA: B12 RNA with A27G, G28A, A29U, A30G, U31C
DNA 1: CAATCTGAATTCCGGTCTCCC
DNA 2: TGGTGGCTACGACGGGATT
B27: UGGAUCG (DNA:RNA)
RNA: B1 RNA with G25U, C26G, C27G, C29U, U30C
DNA 1: CAATCTGAATTCCGGTCTCCC
DNA 2: TGGTGGCTACGACGGGATT
B28: CGGAUGC (DNA:RNA)
RNA: B1 RNA with G25C, C26G, C27G, C29U, U30G, G31C
DNA 1: CAATCTGAATTCCGGTCTCCC
DNA 2: TGGTGGCTACGACGGGATT
B29: UAAGGAG (DNA:RNA)
RNA: B12 RNA with G26A, A29G, U31G
DNA 1: CAATCTGAATTCCGGTCTCCC
DNA 2: TGGTGGCTACGACGGGATT
B30: AGUAGGG (DNA:RNA)
RNA: B1 RNA with G25A, C26G, C27U, C29G, U30G
DNA 1: CAATCTGAATTCCGGTCTCCC
DNA 2: TGGTGGCTACGACGGGATT
B31: CAAGUGG (DNA:RNA)
RNA: B12 RNA with U25C, G26A, A29U, A30G, U31G
DNA 1: CAATCTGAATTCCGGTCTCCC
DNA 2: TGGTGGCTACGACGGGATT

Where a chain is given by its changes, count along the chain named. The full ranking holds about 16,000 sequences; the median of “ka relative to ugcaugu” is about 0.096, and the highest 2% start at about 0.35. The entries come from a sample that favours the highest values as a whole.

This assay has as its target T1, RBFOX1 RRM RbFoxmut (Fox-RRM*). Nature of the assay: EMSA; HiTS-Eq, 1 nM pool, 10 min; buffer printed only for the single-RNA assays: 10 mM Tris pH 7.5, 150 mM NaCl, 3.4 mM EDTA, 0.001% NP-40, 30 C. As to conditions: tags: His6 N-terminal (pET28a); label: 5' 32P. In a few lines:
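These values rest on relative association constants, computed from read-count changes of each RNA species versus the control reaction and normalised to the cognate motif. Reads came from free RNA recovered by 8% native PAGE after purified RbFox RRM (wild type or mutant) at increasing concentrations was equilibrated for 10 min in 50 µL with 1 nM of a 5′-radiolabelled pool with 7 randomized nucleotides and DNA-annealed flanks.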
Background: In EMSA bound probe runs differently from free probe, usually more slowly.
On to B1, for which the binding signal is 0.101 KA relative to UGCAUGU.

Regarding B2, the binding signal is 0.0868 KA relative to UGCAUGU.

B3: the binding signal is 0.0626 KA relative to UGCAUGU.

For B4, the binding signal was 0.123 KA relative to UGCAUGU.

In the case of B5, the binding signal is 0.134 KA relative to UGCAUGU.

Take B6: the binding signal was 0.0471 KA relative to UGCAUGU.

With B7, the binding signal is 0.0886 KA relative to UGCAUGU.

As to B8, the binding signal was 0.132 KA relative to UGCAUGU.

For the molecule B9, the binding signal is 0.118 KA relative to UGCAUGU.

For B10, the binding signal was 1.45 KA relative to UGCAUGU.

As to B11, the binding signal was 0.0581 KA relative to UGCAUGU.

Turning to B12, the binding signal is 0.092 KA relative to UGCAUGU.

As to B13, the binding signal was 0.142 KA relative to UGCAUGU.

As to B14, the binding signal was 0.146 KA relative to UGCAUGU.

For the molecule B15, the binding signal is 0.0852 KA relative to UGCAUGU.

Regarding B16, the binding signal was 0.103 KA relative to UGCAUGU.

B17: the binding signal was 0.153 KA relative to UGCAUGU.

As to B18, the binding signal is 0.353 KA relative to UGCAUGU.

On to B19, for which the binding signal was 0.198 KA relative to UGCAUGU.

In the case of B20, the binding signal was 0.0876 KA relative to UGCAUGU.

Turning to B21, the binding signal is 0.108 KA relative to UGCAUGU.

B22: the binding signal is 0.332 KA relative to UGCAUGU.

As to B23, the binding signal is 0.418 KA relative to UGCAUGU.

Regarding B24, the binding signal was 0.45 KA relative to UGCAUGU.

As for B25, the binding signal is 0.211 KA relative to UGCAUGU.

For B26, the binding signal is 0.438 KA relative to UGCAUGU.

As for B27, the binding signal was 0.597 KA relative to UGCAUGU.

Turning to B28, the binding signal is 0.189 KA relative to UGCAUGU.

Regarding B29, the binding signal was 0.11 KA relative to UGCAUGU.

In the case of B30, the binding signal was 0.0759 KA relative to UGCAUGU.

As for B31, the binding signal is 0.0554 KA relative to UGCAUGU.

Source of the values: publication PMC9911399, “Two distinct binding modes provide the RNA-binding protein RbFox with extraordinary sequence specificity”.
